This note sets out measurements from PubChem BioAssay (NCATS).

Several values for one entry are separate records, joined by “and”; a condition that tells them apart may be missing. Equal entries are not always repeated. Records with an inconclusive call do not appear. Where a call stands in place of a potency, no number is given. Activity calls are given as the source filed them. Unless noted, the call rests on the fitted dose curve; in most records, active means well fitted inhibition curve with a large enough effect; inconclusive means small, poorly fitted or top-dose-only effect; inactive means no such curve, though single readings can be large or run the other way.

The target of test [1] is Aldehyde dehydrogenase, mitochondrial (Homo sapiens) (UniProt P05091). Description: qHTS for Inhibitors of the Aldehyde Dehydrogenase Family (ALDH2) Confirmatory screens (AID 2061303; active means well fitted inhibition curve with a large enough effect; title and protocol of this record describe different tests; further: nearly all actives have a fitted effect of over 45% in size; further: potency means the concentration at half of the fitted maximal effect).
The target of test [2] is Aldehyde dehydrogenase 1A1 (Homo sapiens) (UniProt P00352). Description: qHTS for Inhibitors of the Aldehyde Dehydrogenase Family (ALDH1A1) Confirmatory screens (AID 2061316; further: nearly all actives have a fitted effect of over 65% in size; further: potency means the concentration at half of the fitted maximal effect). (In general: Quantitative high-throughput screening tests each substance at several concentrations.)
Test [3] concerns the target Retinaldehyde dehydrogenase 3 (Homo sapiens) (UniProt P47895). Description: qHTS for Inhibitors of the Aldehyde Dehydrogenase Family (ALDH1A3) Primary screen (AID 2061315).
For test [4], the target named is Retinal dehydrogenase 2 (Homo sapiens) (UniProt O94788). Description: qHTS for Inhibitors of the Aldehyde Dehydrogenase Family (ALDH1A2) Confirmation screens (AID 2061314). Further: nearly all actives have a fitted effect of over 65% in size.
Test [5] concerns the target Retinaldehyde dehydrogenase 3 (Homo sapiens) (UniProt P47895). Description: qHTS for Inhibitors of the Aldehyde Dehydrogenase Family (ALDH1A3) Confirmatory screens (AID 2061311). Further: nearly all actives have a fitted effect of over 60% in size. Further: potency means the concentration at half of the fitted maximal effect.
Test [6] can be described thus: qHTS for Inhibitors of the Aldehyde Dehydrogenase Family (ALDH1A2, ALDH1A3, ALDH2, ALDH3A1) (AID 2061307). Further: nearly all actives have a fitted effect of over 50% in size. On potency: test system not described further here; potency means the concentration at half of the fitted maximal effect.

Turning to `CCN1c2cc(C(=O)Nc3ccc(C#N)cc3)ccc2C(=O)N2CCCCCC21` (configuration not stated), in test [1], the Potency entry is “inactive”. Besides, in test [2], the Potency is 6.47 µM (active). Consider `COc1ccc(-c2no[n+]([O-])c2C#N)cc1`, for which the Potency entry in test [1] and in test [3] was “inactive” in each case. For the compound `O=C(OCC#CCSc1nnc(-c2cccc3ccccc23)o1)c1ccco1`, the Potency in test [1] and in test [2] was 6.34 µM (active) throughout. Moreover, the Potency entry in test [3] is “inactive”. For the compound `Oc1ccc(Nc2nc(-c3ccncc3)nc3ccccc23)cc1F`, the Potency entry in test [1] and in test [3] was “inactive” each time. For `[O-][n+]1onc(-c2ccccc2)c1CO`, the Potency entry in test [1], in test [4] and in test [3] was “inactive” in each case. On to `CC(=O)N1CCN(c2nc(-c3ccc(Br)cc3)cs2)CC1`, for which the figures for the Potency in test [1] and in test [5] were 25.1 µM (active) and 12.6 µM (active), respectively. For the same compound, the Potency entry in test [3] and in test [2] was “inactive” each time. Regarding `O=C(NCCN1CCN(c2ccccc2)CC1)Nc1cccc(Br)c1`, the Potency result in test [1] and in test [4] was “inactive” each time. For `CC(C)N1CCc2c(sc(NC(=O)Cc3ccccc3)c2-c2nc3ccccc3s2)C1`, the Potency entry in test [1], in test [5], in test [3] and in test [2] was “inactive” throughout. With `O=C(CCC#CCSc1nnc(-c2cccc3ccccc23)o1)c1ccccc1`, the Potency in test [1] is 20.1 µM (active). Moreover, in test [3], the Potency result is “inactive”. `CCN(CC)c1ccc(NC(=O)Nc2ccc(C(C)=O)cc2)cc1`: the Potency result in test [1], in test [4] and in test [3] was “inactive” in each case. Consider `O=C(Nc1cccc(-c2ccc(N3CCOCC3)nn2)c1)Nc1cccc(C(F)(F)F)c1`, for which the Potency result in test [1], in test [5] and in test [2] was “inactive” in each case. As to `COc1ccc(S(=O)(=O)N2CCC3(CC2)CC(CC(=O)NC2CC2)CCO3)cc1` (configuration not stated), the Potency result in test [1] and in test [4] was “inactive” in each case.

Turning to `COc1cc(F)ccc1-c1ccnc2nc(Cc3ccc(F)cc3)nn12`, the Potency result in test [1] and in test [2] was “inactive” in each case. With `COc1ccc(-c2ccc(CNc3ccc4[nH]c(=O)[nH]c4c3)o2)cc1Cl`, the Potency in test [1] was 1.82 µM (active); in test [2], 7.26 µM (active). As for `NC(=O)Nc1ccc(CNC(=O)C2Cc3ccccc3O2)cc1` (configuration not stated), the Potency result in test [6] was “inactive”. As to `COc1cc(O)c(C(CC(=O)N2CC(C)CC(C)C2)c2cccc(NS(C)(=O)=O)c2)c(OC)c1` (configuration not stated), the Potency in test [6] is 3.66 µM (active).

On to `NC(=O)c1cccc2c1CCCN2C(=O)c1csc(-c2ccc(Cl)cc2)n1`, for which the Potency entry in test [6] was “inactive”.

For the compound `COc1ccc(Cl)cc1Nc1cc(C)nc2nc(-c3ccccc3C)nn12`, the Potency entry in test [6] is “inactive”.

As for `Cc1ccc(NC(=O)c2cc(-c3cccs3)on2)cc1C`, the Potency entry in test [6] is “inactive”. As for `O=C(Nc1ncc(Cc2ccc(C(F)(F)F)cc2)s1)C1CCC(c2ccccc2)CC1` (configuration not stated), the Potency result in test [6] is “inactive”. With `COc1ccc(-n2ncc3c2CCCC3NC(=O)c2cccc(C(F)(F)F)c2)cc1` (configuration not stated), the Potency in test [6] was 11.3 µM (active). On the same count and under the same terms, as for `CCN(CC)C(=O)c1ccc(S(=O)(=O)N2CCC(c3nc4ccccc4s3)CC2)cc1`, the entry is “inactive”; as for `O=C(N/N=C/c1ccc(Br)o1)c1ccccc1`, “inactive”; as for `CN1CCC(CNCc2nccc3c(=O)[nH]c(COc4ccc(Cc5ccccc5)cc4)nc23)C1` (configuration not stated), “inactive”.

For the compound `O=C(c1cccc(Cl)c1)c1no[n+]([O-])c1C(=O)c1cccc(Cl)c1`, the Potency in test [6] is 12.7 µM (active). As for `Cc1occc1C(=O)N1CCc2cc(-c3nc(NC(=O)Cc4ccc5c(c4)OCO5)sc3C)ccc21`, the Potency in test [6] was 7.08 µM (active). The same measure, in the same setting: under `Cc1cc(=O)n2[nH]c(NC(=O)c3ccccc3C)nc2n1` stands “inactive”; under `COCCN(C)S(=O)(=O)c1ccc(NC(=O)c2ccc(CN3CCc4ccccc4C3)cc2)cc1`, “inactive”; under `CCc1ccc(CNC(=O)c2cnc3c(C)cccn3c2=O)cc1`, “inactive”. For the compound `COc1ccc(-c2cc(C(=O)Nc3sc4c(c3C(N)=O)CCCC4)no2)cc1`, in test [6], the Potency result was “inactive”.

On to `COc1ccc(C(=O)OCC(=O)Nc2cccc(C(F)(F)F)c2)cc1OC`, for which, in test [6], the Potency result was “inactive”.

For `Cc1ccc(NC(=O)Nc2cc3c(cc2N2CCCCC2)n(C)c(=O)n3C)cc1Cl`, the Potency in test [6] is 3.55 µM (active) and 798 nM (active).

On to `O=C(CCCCc1cn(-c2cc3ccc(O)cc3oc2=O)nn1)NCCOCCOCCOc1ccc(-n2ncc3c2CCCC3NC(=O)c2ccccn2)cc1` (configuration not stated), for which, in test [6], the Potency was 2.82 µM (active). As for `COCCN(CC(=O)Nc1cccc(C)c1C)C(=O)c1cc2c(s1)CCC2`, the Potency entry in test [6] is “inactive”. In the case of `COc1cc(O)c(C(CC(=O)N2CC(C)CC(C)C2)c2ccc(S(=O)(=O)N(C)C)cc2)c(OC)c1` (configuration not stated), the Potency result in test [6] is “inactive”. Regarding `c1ccc(CN2CCN(c3nccc(-c4ccncc4)n3)CC2)nc1`, the Potency result in test [6] was “inactive”.

On to `O=[N+]([O-])c1ccc(NC(=S)N=Nc2c(O)[nH]c3ccccc23)cc1`, for which, in test [6], the Potency is 7.12 µM (active). The same measure, in the same setting: under `CCN(CC)S(=O)(=O)c1ccc(NC(=O)c2ccc(CN3CCc4ccccc4C3)cc2)cc1` stands “inactive”; under `c1coc(-c2ccc3nncn3c2)c1`, 8.96 µM (active); under `CC(=O)c1cc2c(cc1NC(=O)c1cnn(-c3ccc(F)cc3F)c1)OCO2`, “inactive”.
